Source: PubChem BioAssay
CYP2C19 inh: blockers of cytochrome P450 2C19 activity – biochemical, luminescence, ADME assay, primary screen; CYP2C19 Supersomes, luciferin-H EGE luminescence, 30 min; P33261; inhibition, % at 5 µM; hit rate 21% among 96,000;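 active means CYP2C19 inhibition above a set limit at 5 µM in the primary screen, cut at about 50% in these data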;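 further: plate controls were negative control wells for no effect and 2.5 mM tranylcypromine positive control for full effect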
CYP2C9 activ: human CYP2C9 activators, primary screen, biochemical, luminescence; Cytochrome P450 2C9 (Homo sapiens), P11712; activation factor at 5 µM; recombinant CYP2C9, luciferin-H conversion; stronger effect = higher value; factor 1 = untreated enzyme, 0 = blocked; hit rate 1.4% among 96,000;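 active means activation factor of 2 or more for CYP2C9 at a 5 µM dose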;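 further: 0 = sulfaphenazole-blocked wells and 1 = vehicle-only wells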
Target sequence (P11712 whole entry, looked up): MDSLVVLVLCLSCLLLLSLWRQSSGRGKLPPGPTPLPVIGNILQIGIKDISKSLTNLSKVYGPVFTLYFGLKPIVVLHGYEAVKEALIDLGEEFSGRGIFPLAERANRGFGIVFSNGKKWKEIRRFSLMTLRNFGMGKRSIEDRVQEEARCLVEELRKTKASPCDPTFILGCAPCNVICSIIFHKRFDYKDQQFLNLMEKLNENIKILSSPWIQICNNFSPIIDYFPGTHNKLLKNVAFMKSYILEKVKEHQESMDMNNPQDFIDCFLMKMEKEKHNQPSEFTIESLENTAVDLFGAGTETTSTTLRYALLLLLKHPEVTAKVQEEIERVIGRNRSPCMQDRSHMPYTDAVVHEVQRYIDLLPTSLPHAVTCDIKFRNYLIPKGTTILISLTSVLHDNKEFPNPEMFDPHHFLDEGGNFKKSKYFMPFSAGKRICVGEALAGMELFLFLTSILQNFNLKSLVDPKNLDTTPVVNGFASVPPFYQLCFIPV
CYP2C19 activ: human CYP2C19 activators, primary screen, biochemical, luminescence. Cytochrome P450 2C19 (Homo sapiens), P33261. recombinant CYP2C19, luciferin-H EGE luminescence; stronger effect = higher value; 0 = fully inhibited enzyme, 1 = untreated enzyme. activation factor at 5 µM. 96,000 tested, under 10 active. AID 1025, 2008;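 active means activation factor of at least 2 at 5 µM in the primary screen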;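 further: 0 = wells with 2.5 mM tranylcypromine and 1 = vehicle-only wells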
D1 allo mod: D1 CRE-luciferase signal change, two-sided – cell-based, HEK293 D1, dopamine EC30, D1 allosteric modulator project, primary screen; hit rate 5.9% among 58,000; dopamine EC30 potentiation; actives deviate in either direction; B-score at 10 µM;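 active means luminescence count or its row- and column-corrected plate score outside the 99.7% band of the plate's sample wells, on either side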
DAT uptake mod: changed hDAT dopamine uptake under cocaine IC80, either direction, primary screen, cocaine antagonist project, cell-based, LLC-PK1 hDAT, [14C]-dopamine uptake, MLSMR; hit rate 1.3% among 110,000; B-score at 10 µM; AID 449768, 2010; Sodium-dependent dopamine transporter (Homo sapiens), Q01959; LLC-PK1 hDAT cells, [14C]-dopamine uptake with cocaine IC80; actives deviate in either direction;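 active means Z score or B-score, a plate-position-corrected score, falls beyond the plate's 99.7% confidence bounds, in either direction; inactive means both scores lie inside the 99.7% bounds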;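 further: scored against the spread of the other compound wells on the same plate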
CYP2C9 inh: blockers of cytochrome P450 2C9 activity – biochemical, luminescence, ADME assay, primary screen. P11712. CYP2C9 Supersomes, luciferin-H conversion. inhibition, % at 5 µM. hit rate 20% among 96,000. AID 777, 2007;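 active means blocking of liver enzyme CYP2C9 beyond about 50% at 5 µM, limit read from the data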
Starred values were filed as active, the others as inactive; nt = no result given. A selection: hits, their analogues and other compounds. The true share with any hit is near 28%.

SMILES | CYP2C19 inh | CYP2C9 activ | CYP2C19 activ | D1 allo mod | DAT uptake mod | CYP2C9 inh
CCOC(=O)c1nnn(-c2nonc2N)c1C | 15 | 1.1 | 0.8 | nt | -0.57 | -11
O=S(=O)(Nc1ccc2c(c1)OCCO2)c1ccc(F)cc1 | 88* | 0.3 | 0.1 | nt | -1.1 | 69*
Cc1ccc(S(=O)(=O)NCC(=O)N(CCc2ccccc2)CC(=O)NCc2ccco2)cc1 | 72* | 0.5 | 0.3 | 0.28 | 0.081 | 53*
CC(C)C[C@H](NC(=O)c1nc[nH]c1C(=O)N1CCc2ccccc2C1)C(=O)OC(C)(C)C | nt | nt | nt | nt | 1.2 | nt
CC1=C(N2CCCCC2)CCC1=O | nt | nt | nt | nt | 0.39 | nt
Cc1cc(C)c(S(=O)(=O)N2CCC(C(N)=O)CC2)cc1C | 38 | 2.3* | 0.6 | nt | -0.61 | -133
O=C(Nc1ccc(NC(=S)NC(=O)C(c2ccccc2)c2ccccc2)cc1)c1ccccc1 | nt | nt | nt | nt | 0.2 | nt
CC(C)CC(=O)OCc1cn(-c2ccccc2)nn1 | 20 | 0.9 | 0.8 | nt | -0.96 | 5
CCc1c(C)nc(SCC(=O)N2CCc3ccccc32)[nH]c1=O | 8 | 0.9 | 0.9 | -1.2 | 0.066 | 9
Clc1ccc(Nc2ncnc3c2cnn3-c2ccccc2)cc1 | -5 | 1.1 | 1 | -1.1 | -0.016 | -7
C=CC(O)Cc1c(C)n[nH]c1C (configuration not stated) | -1 | 1.2 | 1 | nt | -0.6 | -15
COC(=O)c1ccc(NC2CC(=O)N(c3ccccc3C)C2=O)cc1 (configuration not stated) | 60* | 0.8 | 0.4 | nt | -0.88 | 20
O=C(Nc1cccc(Cl)c1N1CCCCC1)c1ccc2c(c1)OCCO2 | 19 | 0.3 | 0.8 | 0.62 | 0.95 | 65*
COc1cc(C2Nc3ccccc3C(=O)N2c2ccc3c(c2)OCCO3)ccc1OCC(C)C (configuration not stated) | 70* | 0 | 0.3 | nt | 1.3 | 99*
O=S(=O)(c1ccccc1)c1cccc(S(=O)(=O)N2CCCCC2)c1 | 87* | 1.2 | 0.1 | -0.13 | 0.92 | -23
O=C1N[C@H](C(=O)O)CS1 | nt | nt | nt | nt | -1.1 | nt
CCOC(=O)/C(C(N)=NCc1ccco1)=C(/O)c1ccccc1 | 55* | 0.6 | 0.5 | -0.23 | 0.1 | 40
Cc1cc(C)nc(SCc2nnc(SCC(N)=O)n2Cc2ccco2)n1 | 2 | 1 | 1 | nt | -0.15 | -4
CC1Cc2ccccc2N1C(=O)CN1CCC(n2nnc3cc(C(F)(F)F)ccc32)CC1 (configuration not stated) | 50* | 0.6 | 0.5 | nt | 0.15 | 44
O=C1NCCCC2c3c(cc(Br)c(O)c3Br)OC12N1CCOCC1 (configuration not stated) | 23 | 1.1 | 0.8 | 0.062 | 1.4 | -10
CCn1c(SCc2nc3ccccc3[nH]2)nnc1-c1cccs1 | 99* | 0.7 | 0 | 0.038 | 1.2 | 33
O=C(CSc1ncn(-c2ccccc2)n1)Nc1ccc2c(c1)OCO2 | 95* | 0.1 | 0.1 | -0.39 | 0.45 | 90*
CCOc1cc(/C=C(/C#N)c2nc3ccccc3[nH]2)ccc1OCc1ccc(C(=O)O)o1 | nt | nt | nt | nt | 0.47 | nt
O=S(=O)(NC1CCCc2ccccc21)c1cnc[nH]1 (configuration not stated) | 68* | 0.5 | 0.3 | -0.2 | 0.033 | 52*
CCc1nnc(NC(=O)CSc2nnc(-c3cc4ccccc4cc3O)n2CCOC)s1 | 11 | 0.5 | 0.9 | 0.083 | 1.9 | 54*
